From PubChem BioAssay (NCATS) come the findings set out here.

Records with an inconclusive call do not appear. Activity calls are given as the source filed them. Calls follow the shape of the dose curve; as a rule, active = well fitted cell-killing curve with a large enough effect; inconclusive = small, poorly fitted or top-dose-only effect; inactive = flat fitted curve, though single readings scatter.

The assay in a line: Cellular viability qHTS for adrenocortical cancer (ACC) cell line NCI-H295R (AID 1963990). Also: nearly all actives have a fitted effect of over 60% in size.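 As to activity change, negative = viability loss: 0% = DMSO only wells and -100% = full killing with cytotoxic reference compound.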 The note with it: CellTiter-Glo ATP luminescence, 48 h; series mostly up to 46.1 µM; activity change, negative = viability loss: at the top concentration. Put shortly:
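IC50 and maximal efficacy derive from four-parameter logistic modelling of titration curves, with reads scaled between DMSO-only wells (0%) and doxorubicin hydrochloride (100% inhibition). Compounds spanned up to 46 uM over 48 h.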
`C[C@H]1CN(C2COC2)CCN1c1ccc(Nc2cc(-c3ccnc(N4CCn5c(cc6c5CC(C)(C)C6)C4=O)c3CO)cn(C)c2=O)nc1`: the “activity change, negative = viability loss” value is -1.69% (inactive).
Regarding `COc1ccc([C@@H]2Sc3ccccc3NC(=O)[C@@H]2O)cc1`, the Potency is 23.1 µM (active).
On to `CC(O)c1cc(C(=O)N[C@@H](C)Cn2ccc(-c3ccc(C#N)c(Cl)c3)n2)n[nH]1` (stereo partly specified), for which the “activity change, negative = viability loss” value was 0.758% (inactive).
On the same count and under the same terms, in the case of `C[C@H]1[C@H](C)CC[C@]2(C(=O)O)CC[C@]3(C)C(=CC[C@@H]4[C@@]5(C)C[C@@H](O)[C@H](O)[C@@](C)(CO)[C@@H]5CC[C@]43C)[C@H]12` it was -12.5% (inactive).
Turning to `Cc1c2oc3c(C)ccc(C(=O)N[C@@H]4C(=O)N[C@H](C(C)C)C(=O)N5CCC[C@H]5C(=O)N(C)CC(=O)N(C)[C@@H](C(C)C)C(=O)O[C@@H]4C)c3nc-2c(C(=O)N[C@@H]2C(=O)N[C@H](C(C)C)C(=O)N3CCC[C@H]3C(=O)N(C)CC(=O)N(C)[C@@H](C(C)C)C(=O)O[C@@H]2C)c(N)c1=O`, the Potency is 0.0517 µM (active).
Still for that read-out and setting: the result for `COc1ccc(/C=C/C(=O)c2ccc(OC)cc2OC)cc1` reads 9.2 µM (active).
In the case of `Cn1cc(C(=O)[C@@H]2CCc3nc[nH]c3C2)c2ccccc21`, the “activity change, negative = viability loss” value is -12.9% (inactive).
For `O=C(Nc1ccccc1)OCC(CN1CCCCC1)OC(=O)Nc1ccccc1` (stereo unspecified), the Potency is 23.1 µM (active).
For `Cc1nc2n(c(=O)c1CCN1CCC(C(=O)c3ccc(F)cc3)CC1)CCS2`, the “activity change, negative = viability loss” value is -28.2% (inactive).
In the case of `CCOC(=O)C1=C(C)NC(C)=C(C(=O)OC)C1c1cccc([N+](=O)[O-])c1` (stereo unspecified), the Potency is 16.4 µM (active).
In the case of `COc1ccc2c(c1)C(=O)N(CCc1ccc(S(=O)(=O)NC(=O)NC3CCCCC3)cc1)C(=O)C2(C)C`, the “activity change, negative = viability loss” value was -19.5% (inactive).
Consider `NNC(=O)CP(=O)(c1ccccc1)c1ccccc1`, for which the Potency was 16.4 µM (active).
Regarding `O=C(c1ccc(F)cc1)C1CCN(CCn2c(=S)[nH]c3ccccc3c2=O)CC1`, the “activity change, negative = viability loss” value is -13.9% (inactive).
Consider `Cc1cnc(Nc2ccc(F)cc2Cl)nc1-c1c[nH]c(C(=O)NC(CO)c2cccc(Cl)c2)c1` (stereo unspecified), for which the Potency is 8.91 µM (active).
On to `CCC(=O)Oc1ccc2c(c1)CC[C@@H]1[C@@H]2CC[C@@]2(C)[C@H]1C[C@@H](OC(=O)CC)[C@@H]2OC(=O)CC`, for which the “activity change, negative = viability loss” value is -21.1% (inactive).
Still for that read-out and setting: in the case of `c1ccc(OCc2ccc(CCCN3CCOCC3)cc2)cc1` it was -14.6% (inactive); in that of `C=CC[N+]1([C@H]2C[C@H]3[C@@H]4CC[C@H]5C[C@H](O)[C@@H](N6CCOCC6)C[C@]5(C)[C@H]4CC[C@]3(C)[C@H]2OC(C)=O)CCCC1`, -24.1% (inactive).
Turning to `CCCSS/C(CCO)=C(\C)N(C=O)Cc1cnc(C)nc1N`, the Potency is 9.2 µM (active).
`C[C@@H](c1ccc2nccn2c1)n1nnc2ncc(-c3cnn(C)c3)nc21`: the “activity change, negative = viability loss” value was -13.2% (inactive).
On the same count and under the same terms, in the case of `COc1ccc(S(=O)(=O)NCc2ccc(C(=O)NCCc3ccc(Cl)cn3)cc2)cc1` it was -20.4% (inactive); in that of `Cn1ncnc1[C@H]1c2n[nH]c(=O)c3cc(F)cc(c23)N[C@@H]1c1ccc(F)cc1`, -20.2% (inactive).
Same read-out and setting: the result for `CN1C(=O)[C@@H](NC(=O)c2cc(Cc3ccccc3)on2)COc2ccccc21` reads -6.6% (inactive); that for `N[C@H](C(=O)O)[C@@H](O)c1ccc(O)c(O)c1`, -18.1% (inactive).
Consider `Cc1ccc(NC(=O)c2ccc(CN3CCN(C)CC3)cc2)cc1Nc1nccc(-c2cccnc2)n1`, for which the Potency is 25.1 µM (active).
For the compound `CC(C)=CCOc1ccc(/C=C/C(=O)c2ccc(OCC=C(C)C)cc2OCC(=O)O)cc1`, the Potency is 9.2 µM (active).
Same read-out and setting: the result for `NC(=O)n1c(O)c(C(=O)c2cccs2)c2cc(Cl)ccc21` reads 9.2 µM (active).
